Measurements from ChEMBL document CHEMBL3988442, “University of Dundee, Small-Polar-MMV Screening Library” (2021).
Hit rate of the full screen: of about 48,000 compounds, about 13,000 (27%) showed an effect of 50% or more. The list shows a part of the results.

system: Wolbachia pipientis; test: Anti-Wolbachia Cell-Based Screen; type: functional; parameters: scale not given: in the data most compounds retested in dose-response had high values; details: 5 µM

| SMILES | Percent Effect [%] |
| --- | --- |
| Brc1ccc(NCCCOC2CCOCC2)nc1 | 3.889 |
| N#Cc1cc2n(n1)CCN(C(=O)CCc1c[nH]c3ccccc13)C2 | -21.25 |
| Cc1nc(-c2cccc(N3CCC(NC4CCSC4)CC3)c2)cs1 (centres undefined) | -11.84 |
| Cc1ncc(CN2CCc3c(nc(-c4ccccn4)[nH]c3=O)C2)n1C | 100.8 |
| CN(CCc1cn[nH]c1)C(=O)C1CC(=O)N(Cc2ccccn2)C1 (centres undefined) | 3.692 |
| Cc1[nH]ccc1C(=O)N(C)C1CC(=O)N(Cc2ccccc2)C1=O (centres undefined) | -3.858 |
| CNc1cncc(C2CCCN2C(=O)Cn2c(=O)oc3ccccc32)n1 (centres undefined) | 88.17 |
| NC(=O)C1CCCN1CCCc1ccc(C(F)(F)F)cc1 (centres undefined) | -6.15 |
| CC(C)(C)c1nnc(CN2CCN(C(=O)N3CCCCC3)CC2)o1 | 1.432 |
| CCC[C@@H]1CN(Cc2c[nH]c(CC3CCCC3)n2)C[C@H]1C(=O)O | -10.74 |
| COc1cnc(N2CCC(c3ncc[nH]3)CC2)nc1 | 16.53 |
| Cc1cc(CN2CCOCS2(=O)=O)ccc1F | -11.48 |
| COc1cc(C2CC(=O)c3c(O)cc(O)cc3O2)ccc1O (centres undefined) | 4.847 |
| CO[C@@H]1CCN(S(=O)(=O)c2cn(C)cn2)[C@H]1Cc1ccccc1 | -1.543 |
| CN1CCN(C(=O)CCC(=O)c2cccs2)Cc2ccccc21 | -12.13 |
| CCCN1CCC(c2nc3ccc(-c4ccccc4)cn3n2)CC1.O=C(O)C(F)(F)F | 132.6 |
| COc1ccc(CNCCc2cc(F)cc3c2OCOC3)cc1O | 19 |
| Cc1csc(CNCC2CCCN(C(=O)OC(C)(C)C)C2)n1 (centres undefined) | 11.13 |
| CCn1nc(C)c(S(=O)(=O)Nc2cccc(C(=O)O)c2C)c1C | -0.6024 |
| O=S(=O)(NCCc1nnc2ccccn12)c1cccnc1 | -2.198 |
| Cc1cnc(N2CC3(CCN(C(=O)c4cccnc4)C3)C2)nc1.O=C(O)C(F)(F)F | -3.598 |
| CCc1nc(CN(C)C2CCN(Cc3nnc(C4CCC4)o3)C2)no1 (centres undefined) | 110.6 |

| SMILES | Percent Effect [%] |
| --- | --- |
| CSCCC(=O)NCc1cc2n(n1)CCCN(C1CCCCC1)C2 | 170.8 |
| CN(C)C(=O)c1n[nH]c2c1CN(Cc1nccs1)CC2.O=C(O)C(F)(F)F | -9.505 |
| CN(C)CC1CSCCCN1C(=O)c1ccc(=O)[nH]c1 (centres undefined) | 13.95 |
| CC(=O)NCC(=O)N1Cc2ccnn2CC(COCCN(C)C)C1 (centres undefined) | -1.622 |
| CCc1cnc(CNc2ccc(C(=O)NCc3ccco3)cc2C)o1 | 4.048 |
| NC(=O)CSCCC(=O)N1CCCC1c1ccsc1 (centres undefined) | -6.046 |
| Cc1nc2c(c(N3CCN(Cc4ccco4)CC3)n1)CCNCC2 | 3.397 |
| CC(C)NC(=O)C1CN(C(N)=O)Cc2ccnn2C1 (centres undefined) | -7.077 |
| CC(C)(C)OC(=O)NCCC(=O)N(CCC#N)Cc1ccco1 | 11.1 |
| Cc1noc(C)c1CNc1cccc(C(=O)N2CCCC(O)C2)c1 (centres undefined) | 6.213 |
| CC(C)Cc1ccc(S(=O)(=O)NCCCN2CCNC(=O)C2)cc1 | 7.437 |
| O=C(CCOc1ccccc1)N1CCC(Nc2cccnn2)CC1 | -3.199 |
| Cn1ccnc1CNc1nccc(-c2ncnn2C)n1 | 23.33 |
| O=C1CN(CCCNS(=O)(=O)c2cccc(C(=O)NC3CC3)c2)CCN1 | -1.221 |
| COc1ncc(CN(CCN(C)C)Cc2ccc(C)s2)cn1 | 7.179 |
| COc1c(CNCCC(=O)NC2CCCC2)c(C(C)C)nn1C | 98.08 |
| CCC(C)NC(=O)c1ccccc1-n1cnnn1 (centres undefined) | -7.012 |
| CCc1nnc2n1CCN(C(=O)CN(CC)CC)C2 | 97.7 |
| COc1cc(/C=C/c2ncc(C(=O)O)s2)cc(Cl)c1OC | 96.03 |
| CCc1nc(C2CCCN(C(=O)CN(C)S(C)(=O)=O)C2)no1 (centres undefined) | 1.006 |
| CN1C(=O)C2(CCN(S(C)(=O)=O)CC2)c2cc(F)ccc21.Cl | -38.1 |
| C1CC(CN2CCO[C@H]3[C@H](OCC4CC4)CC[C@@H]32)CCO1.O=C(O)C(F)(F)F | -2.542 |

| SMILES | Percent Effect [%] |
| --- | --- |
| O=C(O)C(F)(F)F.O=C(c1ccco1)N1CC2(CCNCC2)c2cc(Cl)ccc21 | 104.6 |
| COc1ccccc1CN1C(=O)O[C@@H]2CN(c3nc(C)cc(C)n3)C[C@@H]21 | -8.092 |
| CC(=O)N1Cc2ccccc2C[C@H]1C(=O)Nc1ccccn1 | -1.208 |
| CC(=O)NCCC(=O)N(C/C=C/c1ccccc1)CCO | 2.612 |
| CCS(=O)(=O)c1ncc(CN(C)CCc2ccccn2)n1CCOC | -7.108 |
| Cc1nc(CN2CC[C@@H](OCC3CC3)[C@@H]2Cc2cccnc2)cs1.O=C(O)C(F)(F)F.O=C(O)C(F)(F)F | 96.59 |
| OC(CN1CCOCC1)CN1CCc2c(ncn2C2CC2)C1 (centres undefined) | 4.204 |
| Cc1ccccc1CC1(CO)CCCN(c2ncccc2C#N)C1 (centres undefined) | 0.9317 |
| Cc1cc(-c2cnc(NC3CC3)nc2-c2ccco2)on1 | 84.65 |
| Cc1ccc(S(=O)(=O)n2ccc(C(=O)NCC(F)(F)F)c2)cc1 | 31.33 |
| Cc1cccc(C)c1Oc1ncccc1CNC(=O)C1COC(=O)N1 (centres undefined) | 89.56 |
| CCn1cc(S(=O)(=O)N2CCN(S(=O)(=O)c3ccc(Br)s3)CC2)c(C)n1 | 110.7 |
| COCCNC(=O)c1ccnn1-c1ccc2ccccn12 | -19.09 |
| CNC(=O)[C@@H]1C[C@H]2CN(Cc3ccc(C)o3)C[C@H]2N1C(C)=O | 14.16 |
| Cc1cccc(NC(=O)CN(C)C(=O)c2scnc2C)n1 | 117.3 |
| CC(C)Cc1cc(C(=O)NC(C)C)[nH]n1 | 116 |
| CCn1cnnc1CCNc1nc(C)cc(C)c1C#N | 126.1 |
| COc1ccccc1CN(Cc1cccnc1)Cc1c[nH]c(C)n1 | -35.67 |
| COCCN1C[C@@H]2CN(Cc3ccsc3)CCC[C@]2(C(=O)O)C1.O=C(O)C(F)(F)F.O=C(O)C(F)(F)F | 4.755 |
| COc1ccccc1[C@@H]1CN(Cc2c(C)noc2C)C[C@H]1C(=O)O | -13.6 |
